PubChem BioAssay (Tox21)
Where “and” joins values, the source holds several entries; their conditions need not be identical. Identical values can stand only once. Calls of active or inactive are those of the source. A call without a number means that no potency is given here. Unless noted, the call rests on the fitted dose curve; in most records, active means well fitted curve in the direction sought with a large enough effect in the repeat runs; inconclusive means weak or mixed curves; inactive means flat fitted curve, though single readings scatter.

Tested on: not listed separately
Experiment: qHTS assay to test for compound auto fluorescence at 535 nm (green) in HepG2 cell free culture (AID 720686)
Details: Cell-free medium, green autofluorescence 485/535 nm; series mostly up to 91.3 µM
For COc1ccc2c(c1)c(CC(=O)O)c(C)n2C(=O)c1ccc(Cl)cc1, the Potency was “inactive”. For C/C=C/C=C/C(=O)O, the Potency was “inactive”. In the case of Oc1ccccc1, the Potency is reported as “inactive”. In the case of Nc1ccc(O)c([N+](=O)[O-])c1, the Potency is reported as “inactive”. With CN1CCC[C@H]1c1cccnc1 the Potency was “inactive”. With CCN(CC)C(=O)c1cccc(C)c1 the Potency was “inactive”. For COc1ccc(CN(CCN(C)C)c2ccccn2)cc1, the Potency was “inactive”. For O=S1(=O)OC(c2ccc(O)cc2)(c2ccc(O)cc2)c2ccccc21, the Potency was “inactive”.

Tested on: not listed separately
Experiment: qHTS assay to test for compound auto fluorescence at 460 nm (blue) in HepG2 cells (AID 720687)
Details: autofluorescence 405/460 nm, 1 h; series mostly up to 91.3 µM
Procedure, shortened: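 HepG2 cells in MEM with 10% FBS, attached overnight at 37 C, were exposed to compound or DMSO for 1 hr at 37 C, 5% CO2. Blue fluorescence was read at 405/460 nm, with triamterene as reference fluorophore.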
With Cc1cn([C@H]2C=C[C@@H](CO)O2)c(=O)[nH]c1=O the Potency was “inactive”. For O=C(O)CC(O)C(=O)O (configuration not stated), the Potency was “inactive”. In the case of CCCCCCCCCCCC[N+](C)(C)Cc1ccccc1, the Potency is reported as “inactive”. With COc1ccc(C(Cl)=C(c2ccc(OC)cc2)c2ccc(OC)cc2)cc1 the Potency was “inactive”. With Nc1ccc([N+](=O)[O-])cc1O the Potency was “inactive”. With O=C1NS(=O)(=O)c2ccccc21 the Potency was “inactive”. With CCCCNC(=O)NS(=O)(=O)c1ccc(C)cc1 the Potency was “inactive”. For Nc1c(N=Nc2ccc(-c3ccc(N=Nc4cc(S(=O)(=O)O)c5ccccc5c4N)cc3)cc2)cc(S(=O)(=O)O)c2ccccc12, the Potency was “inactive”. For O=C(Nc1ncc([N+](=O)[O-])s1)c1cccs1, the Potency was “inactive”. In the case of CC(O)(P(=O)(O)O)P(=O)(O)O, the Potency is reported as “inactive”. With CC1(C)O[C@@H]2C[C@H]3[C@@H]4CCC5=CC(=O)C=C[C@]5(C)[C@@]4(F)[C@@H](O)C[C@]3(C)[C@]2(C(=O)CO)O1 the Potency was “inactive”. With CC(=O)Nc1c(I)c(NC(C)=O)c(I)c(C(=O)O)c1I the Potency was “inactive”. In the case of NC1CCCCC1, the Potency is reported as “inactive”. For Cc1ncc([N+](=O)[O-])n1CCO, the Potency was “inactive”. In the case of Cc1cccc(C)c1, the Potency is reported as “inactive”. In the case of CCOC(N)=O, the Potency is reported as “inactive”. In the case of O=C1OC2(c3ccccc31)c1cc(Br)c(O)c(Br)c1Oc1c2cc(Br)c(O)c1Br, the Potency is reported as “inactive”. For Cc1ccc(S(=O)(=O)O)cc1, the Potency was “inactive”. With CC/C(=C(\c1ccccc1)c1ccc(OCCN(C)C)cc1)c1ccccc1 the Potency was “inactive”. With CC(=O)C(=O)O the Potency was “inactive”. With C=C(C)C(=O)OCC(C)O (configuration not stated) the Potency was “inactive”. For COc1ccc2c(c1)c(CC(=O)O)c(C)n2C(=O)c1ccc(Cl)cc1, the Potency was “inactive”. For C/C=C/C=C/C(=O)O, the Potency was “inactive”. For Oc1ccccc1, the Potency was “inactive”. For Nc1ccc(O)c([N+](=O)[O-])c1, the Potency was “inactive”. In the case of CN1CCC[C@H]1c1cccnc1, the Potency is reported as “inactive”. With CCN(CC)C(=O)c1cccc(C)c1 the Potency was “inactive”. With COc1ccc(CN(CCN(C)C)c2ccccn2)cc1 the Potency was “inactive”. In the case of O=S1(=O)OC(c2ccc(O)cc2)(c2ccc(O)cc2)c2ccccc21, the Potency is reported as “inactive”.

Biological target: Glucocorticoid receptor (Homo sapiens) (UniProt P04150)
Sequence (P04150 whole entry, looked up): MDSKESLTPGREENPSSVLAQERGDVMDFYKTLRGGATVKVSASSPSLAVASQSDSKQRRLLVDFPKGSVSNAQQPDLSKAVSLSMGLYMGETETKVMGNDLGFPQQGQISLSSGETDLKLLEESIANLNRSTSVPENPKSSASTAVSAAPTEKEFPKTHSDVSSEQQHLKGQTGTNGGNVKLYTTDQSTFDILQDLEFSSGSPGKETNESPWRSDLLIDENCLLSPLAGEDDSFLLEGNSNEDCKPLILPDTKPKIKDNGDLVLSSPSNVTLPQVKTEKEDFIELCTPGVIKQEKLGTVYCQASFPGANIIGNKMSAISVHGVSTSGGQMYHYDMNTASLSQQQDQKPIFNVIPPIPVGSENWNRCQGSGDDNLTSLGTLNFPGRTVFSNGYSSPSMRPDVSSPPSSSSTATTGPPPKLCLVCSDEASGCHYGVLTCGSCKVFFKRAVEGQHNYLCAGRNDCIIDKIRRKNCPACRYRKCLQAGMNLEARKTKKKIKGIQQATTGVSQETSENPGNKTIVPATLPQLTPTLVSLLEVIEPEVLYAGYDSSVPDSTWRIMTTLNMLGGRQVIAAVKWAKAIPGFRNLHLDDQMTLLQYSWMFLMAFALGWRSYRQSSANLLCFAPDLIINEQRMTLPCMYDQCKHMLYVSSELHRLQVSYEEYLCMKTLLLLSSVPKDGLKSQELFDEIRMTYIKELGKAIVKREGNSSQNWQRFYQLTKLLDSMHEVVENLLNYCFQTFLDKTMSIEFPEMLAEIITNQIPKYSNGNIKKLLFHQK
Experiment: qHTS assay to identify small molecule agonists of the glucocorticoid receptor (GR) signaling pathway (AID 720691; active means well fitted activation curve with a large enough effect in the signal ratio in the repeat runs, not every such curve was filed as active; inconclusive means weak or mixed curves, or effect the other way; inactive means no such curve, though single readings can be large or run the other way; the % refers to the signal ratio; further: potency means the concentration at half of the fitted maximal effect)
Details: GR-bla HeLa, beta-lactamase reporter ratio, 18 h; series mostly up to 62.4 µM
Procedure, shortened: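 Measures GR pathway activation through a GRE-beta-lactamase reporter stably integrated in HeLa cells, with 18 h compound treatment at 37 C and fluorescence detection using a FRET substrate.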
For COc1ccc(C(Cl)=C(c2ccc(OC)cc2)c2ccc(OC)cc2)cc1, the Potency was “inactive”. In the case of Nc1ccc([N+](=O)[O-])cc1O, the Potency is reported as “inactive”. With CCCCNC(=O)NS(=O)(=O)c1ccc(C)cc1 the Potency was “inactive”. With Nc1c(N=Nc2ccc(-c3ccc(N=Nc4cc(S(=O)(=O)O)c5ccccc5c4N)cc3)cc2)cc(S(=O)(=O)O)c2ccccc12 the Potency was “inactive”. In the case of O=C(Nc1ncc([N+](=O)[O-])s1)c1cccs1, the Potency is reported as “inactive”. In the case of CC1(C)O[C@@H]2C[C@H]3[C@@H]4CCC5=CC(=O)C=C[C@]5(C)[C@@]4(F)[C@@H](O)C[C@]3(C)[C@]2(C(=O)CO)O1, the Potency is reported as 3 nM [inconclusive] (active) and 349 nM [inconclusive] (active) and 1.4 nM (active). For CC(=O)Nc1c(I)c(NC(C)=O)c(I)c(C(=O)O)c1I, the Potency was “inactive”. With Cc1cccc(C)c1 the Potency was “inactive”. For C=C(C)C(=O)OCC(C)O (configuration not stated), the Potency was “inactive”. For COc1ccc2c(c1)c(CC(=O)O)c(C)n2C(=O)c1ccc(Cl)cc1, the Potency was “inactive”. With Nc1ccc(O)c([N+](=O)[O-])c1 the Potency was “inactive”. For CCN(CC)C(=O)c1cccc(C)c1, the Potency was “inactive”. For COc1ccc(CN(CCN(C)C)c2ccccn2)cc1, the Potency was “inactive”.

Biological target: Glucocorticoid receptor (Homo sapiens) (UniProt P04150)
Experiment: qHTS assay to identify small molecule antagonists of the glucocorticoid receptor (GR) signaling pathway (AID 720692; active means well fitted inhibition curve with a large enough effect in the signal ratio in the repeat runs, not every such curve was filed as active; inconclusive means weak or mixed curves, or effect the other way; inactive means no such curve, though single readings can be large or run the other way; the % refers to the signal ratio; further: potency means the concentration at half of the fitted maximal effect)
Details: GR-bla HeLa, beta-lactamase FRET ratio, dexamethasone-stimulated, 18 h; series mostly up to 58.5 µM
Procedure, shortened: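 Tox21 10K library screened in concentration-response for blockade of dexamethasone (5 nM final)-induced GRE-bla reporter activity in HeLa cells; 18 h treatment, fluorescence read.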
For CCCCNC(=O)NS(=O)(=O)c1ccc(C)cc1, the Potency was “inactive”. With Nc1c(N=Nc2ccc(-c3ccc(N=Nc4cc(S(=O)(=O)O)c5ccccc5c4N)cc3)cc2)cc(S(=O)(=O)O)c2ccccc12 the Potency was 21.3 µM (active). For CC(=O)Nc1c(I)c(NC(C)=O)c(I)c(C(=O)O)c1I, the Potency was “inactive”. For Cc1cccc(C)c1, the Potency was “inactive”. With C=C(C)C(=O)OCC(C)O (configuration not stated) the Potency was “inactive”. With CCN(CC)C(=O)c1cccc(C)c1 the Potency was “inactive”. For COc1ccc(CN(CCN(C)C)c2ccccn2)cc1, the Potency was “inactive”.
